Measured values reported in PubChem BioAssay (NCI).
Compounds without any hit were thinned out: in the full panel of roughly 83,000, 20% have a hit.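 Single-concentration screen, 48 h exposure, 96-well plates. Endpoint: percent growth. Below 10 = active.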 Active and inactive are the calls of the source.

What was measured:
Test in all cases: NCI-60 one-dose screen, 48 h (100 = growth as untreated, 0 = no growth, -100 = all killed)
Details in all cases: 10 µM unless noted
HCT-15 colon = test system: HCT-15 colon
HT29 colon = test system: HT29 colon
SNB-75 CNS = test system: SNB-75 CNS
SNB-19 CNS = test system: SNB-19 CNS
U251 CNS = test system: U251 CNS
PC-3 prostate = test system: PC-3 prostate
SK-MEL-5 melanoma = test system: SK-MEL-5 melanoma
UACC-62 melanoma = test system: UACC-62 melanoma
LOX IMVI melanoma = test system: LOX IMVI melanoma
SK-MEL-28 melanoma = test system: SK-MEL-28 melanoma
SK-MEL-2 melanoma = test system: SK-MEL-2 melanoma
EKVX NSCLC = test system: EKVX NSCLC
SN12C renal = test system: SN12C renal
UO-31 renal = test system: UO-31 renal
TK-10 renal = test system: TK-10 renal
ACHN renal = test system: ACHN renal
CAKI-1 renal = test system: CAKI-1 renal
CCRF-CEM leukemia = test system: CCRF-CEM leukemia
MOLT-4 leukemia = test system: MOLT-4 leukemia

Measured: growth

CCCCCN1C=C/C(=C\C(=O)N(C)c2ccccc2Br)c2ccccc21
inactive: HCT-15 colon 102% | HT29 colon 98.3% | SNB-75 CNS 91.7% | SNB-19 CNS 94.6% | U251 CNS 87.7% | PC-3 prostate 92.1% | SK-MEL-5 melanoma 94.2% | UACC-62 melanoma 81.6% | LOX IMVI melanoma 93.6% | SK-MEL-28 melanoma 105% | SK-MEL-2 melanoma 109% | EKVX NSCLC 91.2% | SN12C renal 89.2% | UO-31 renal 87.8% | TK-10 renal 99.7% | ACHN renal 104% | CAKI-1 renal 82.2% | CCRF-CEM leukemia 96% | MOLT-4 leukemia 89.3%

COc1cc2c(c(O)c1Cl)C(=O)c1c(O)cc(C[C@H](C)O)cc1[C@H]2[C@H]1c2cc(C[C@H](C)O)cc(O)c2C(=O)c2c1cc(OC)c(Cl)c2O
active: HCT-15 colon 8.82% | HT29 colon 9.65% | SNB-75 CNS -3.83% | U251 CNS 8.26% | SK-MEL-5 melanoma -65.7% | UACC-62 melanoma 0.814% | LOX IMVI melanoma 7.32% | SK-MEL-2 melanoma -31.6% | SN12C renal 8.13% | UO-31 renal 2.84% | ACHN renal -5.77% | CAKI-1 renal 8.67%
inactive: SNB-19 CNS 18% | PC-3 prostate 16.7% | SK-MEL-28 melanoma 38.2% | EKVX NSCLC 13.5% | TK-10 renal 31.8% | CCRF-CEM leukemia 18.6% | MOLT-4 leukemia 14.9%

CCCCCN1C=C/C(=C\C(=O)N(C)c2ccc(OC(F)(F)F)cc2)c2ccccc21
inactive: HCT-15 colon 99.8% | HT29 colon 81.2% | SNB-75 CNS 104% | SNB-19 CNS 96.9% | U251 CNS 95.4% | PC-3 prostate 93.7% | SK-MEL-5 melanoma 96.5% | UACC-62 melanoma 89.3% | LOX IMVI melanoma 101% | SK-MEL-28 melanoma 109% | SK-MEL-2 melanoma 101% | EKVX NSCLC 87.2% | SN12C renal 96% | UO-31 renal 77.4% | TK-10 renal 105% | ACHN renal 108% | CAKI-1 renal 89.4% | CCRF-CEM leukemia 104% | MOLT-4 leukemia 95.8%

CC(=O)N1c2ccccc2NC2=C(C(=O)NC2(C)C)C1c1ccco1 (configuration not stated)
inactive: HCT-15 colon 93.1% | HT29 colon 92.5% | SNB-75 CNS 73.5% | SNB-19 CNS 81.2% | U251 CNS 96.5% | PC-3 prostate 54.6% | SK-MEL-5 melanoma 64.6% | UACC-62 melanoma 66.5% | LOX IMVI melanoma 86.4% | SK-MEL-28 melanoma 75.2% | SK-MEL-2 melanoma 84.2% | EKVX NSCLC 95.8% | SN12C renal 99.1% | UO-31 renal 85.2% | TK-10 renal 98.4% | ACHN renal 107% | CAKI-1 renal 90.3% | CCRF-CEM leukemia 80.6% | MOLT-4 leukemia 96.5%

C=C1C(=O)O[C@H]2[C@H]1CC/C(COC(=O)NCC(C)c1ccc(CC(C)C)cc1)=C\CC[C@@]1(C)O[C@@H]21 (some centres not stated)
active: HCT-15 colon -59.2% | HT29 colon -60.6% | SNB-75 CNS -5.57% | U251 CNS -22.3% | PC-3 prostate 0.0191% | UACC-62 melanoma -37.7% | LOX IMVI melanoma -83.8% | SK-MEL-28 melanoma -66.7% | SK-MEL-2 melanoma -45.2% | EKVX NSCLC -6.2% | SN12C renal -57% | UO-31 renal -100% | TK-10 renal -36.1% | ACHN renal -100% | CAKI-1 renal -23.9% | CCRF-CEM leukemia -24.2% | MOLT-4 leukemia -8.4%
inactive: SNB-19 CNS 36.9% | SK-MEL-5 melanoma 17.1%

CCOC(=O)[C@@H](C)C[C@H](Cc1ccccc1)NC(=O)c1csc([C@@H](C[C@H](C(C)C)N(C)C(=O)[C@@H](NC(=O)[C@H]2C[C@H](O[Si](C)(C)C(C)(C)C)CCN2C)C(C)C)OC(C)=O)n1
inactive: SK-MEL-28 melanoma 24.2% [9.25 µM] | EKVX NSCLC 24.1% [9.25 µM] | TK-10 renal 12.1% [9.25 µM] | CAKI-1 renal 15.9% [9.25 µM]
active: HCT-15 colon -6.05% [9.25 µM] | HT29 colon -71.7% [9.25 µM] | SNB-75 CNS 7.94% [9.25 µM] | SNB-19 CNS 5.09% [9.25 µM] | U251 CNS -17.3% [9.25 µM] | PC-3 prostate 6.78% [9.25 µM] | SK-MEL-5 melanoma -14.5% [9.25 µM] | UACC-62 melanoma 4.13% [9.25 µM] | LOX IMVI melanoma 4.27% [9.25 µM] | SK-MEL-2 melanoma -21.2% [9.25 µM] | SN12C renal 3.13% [9.25 µM] | UO-31 renal 8.06% [9.25 µM] | ACHN renal 5.74% [9.25 µM] | CCRF-CEM leukemia 0.176% [9.25 µM] | MOLT-4 leukemia 1.33% [9.25 µM]

NCCCCCCNc1cc(-c2cccc(OC(F)(F)F)c2)nc2ccc(N3CCCC3)cc12
active: HCT-15 colon -54.2% | HT29 colon -2.69% | SNB-75 CNS -32.4% | U251 CNS -59% | PC-3 prostate -5.66% | SK-MEL-5 melanoma -98.4% | UACC-62 melanoma -56.9% | LOX IMVI melanoma -93.6% | SK-MEL-28 melanoma -83.4% | SK-MEL-2 melanoma -63.6% | SN12C renal -20.1% | UO-31 renal -91.5% | TK-10 renal -44.4% | ACHN renal -16.6% | CAKI-1 renal -45.9% | CCRF-CEM leukemia -32.2% | MOLT-4 leukemia -20.7%
inactive: SNB-19 CNS 16.5% | EKVX NSCLC 65.4%

O=C(O)c1ccc(NCc2cn(-c3ccc(C(F)(F)F)cc3)nc2-c2ccc(C(=O)O)cc2)cc1
inactive: HCT-15 colon 101% | HT29 colon 108% | SNB-75 CNS 91.8% | SNB-19 CNS 101% | U251 CNS 99.7% | PC-3 prostate 108% | SK-MEL-5 melanoma 103% | UACC-62 melanoma 101% | LOX IMVI melanoma 99.4% | SK-MEL-28 melanoma 112% | SK-MEL-2 melanoma 112% | EKVX NSCLC 98% | SN12C renal 103% | UO-31 renal 84.2% | TK-10 renal 106% | ACHN renal 109% | CAKI-1 renal 95.8% | CCRF-CEM leukemia 106% | MOLT-4 leukemia 109%
